Compounds with a hit are over-represented: about 4% of the library has one in this group of screens.
ADAM17 inh = inhibits human ADAM17. P78536. recombinant ADAM17, EDANS/DABCYL FRET peptide cleavage. inhibition, % at 6.95 µM. hit rate 0.83% among 370,000;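 active = inhibition above the mean of compounds lying between control limits plus 3 SD, set per campaign, cut at about 8.5% in these data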
aDG glyco up = increases alpha dystroglycan glycosylation; activation, % at 10 µM; hit rate 0.22% among 360,000; Pro5-aDG cells, alpha-DG glycosylation AlphaScreen (IIH6); 0% Pro5, 100% B10-LARGE cell signal;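 active = activation of at least 8% versus controls, or a plate z-score of at least 8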;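 also: Pro5 are CHO cells carrying HIG-tagged alpha-DG that lacks glycosylation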
ADAM10 inh = inhibitors of human ADAM10; inhibition, % at 7 µM; recombinant ADAM10, EDANS/DABCYL FRET peptide cleavage, 3 h; hit rate 0.62% among 370,000;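 active = inhibition above a per-campaign cutoff equal to the mean of compounds falling between control-based bounds plus 3 SD, cut at about 20% in these data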
Target sequence (O14672 214-748 limits assumed): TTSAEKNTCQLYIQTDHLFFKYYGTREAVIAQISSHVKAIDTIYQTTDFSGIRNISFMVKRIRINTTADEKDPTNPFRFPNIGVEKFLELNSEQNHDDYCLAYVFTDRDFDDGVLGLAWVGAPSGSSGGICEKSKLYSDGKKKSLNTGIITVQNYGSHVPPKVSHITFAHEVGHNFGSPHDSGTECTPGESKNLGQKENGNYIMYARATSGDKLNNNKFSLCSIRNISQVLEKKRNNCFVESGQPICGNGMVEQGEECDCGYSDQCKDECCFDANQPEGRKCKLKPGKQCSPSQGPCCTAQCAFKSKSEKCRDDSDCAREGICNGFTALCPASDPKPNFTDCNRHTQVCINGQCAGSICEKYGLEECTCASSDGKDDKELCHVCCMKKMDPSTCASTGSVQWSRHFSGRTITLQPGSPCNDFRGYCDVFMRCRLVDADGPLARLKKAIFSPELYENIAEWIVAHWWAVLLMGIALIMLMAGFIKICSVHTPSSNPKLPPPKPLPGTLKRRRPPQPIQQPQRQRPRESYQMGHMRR
GRIN3A LBD mod = modulates the human NR3A ligand-binding domain. NR3A LBD differential scanning fluorimetry, Tm shift; 0% = protein alone, 100% = glycine-bound protein. AID 1259313. Tm shift relative to glycine control, % at 25 µM. hit rate 2.5% among 340,000;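 active = melting temperature shift of at least 10% of the positive control shift, at one fixed dose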
FAS-TE inh = FAS thioesterase (human) inhibition; P49327; recombinant FAS-TE, OMFH fluorogenic substrate, fluorescence endpoint; inhibition, % at 15 µM; hit rate 0.67% among 360,000; AID 602261;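 active = compounds whose normalised, plate-corrected inhibition of enzyme fluorescence in the single-dose primary screen is 50% or more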
Of the large screens only hits and unclear results are named; the others gave an inactive call.

O=C(NNC(=O)c1cccnc1SCc1cccc([N+](=O)[O-])c1)c1ccccn1	GRIN3A LBD mod 18
COc1ccc(/C=C/c2nc(-c3ccccc3O)n[nH]2)cc1	GRIN3A LBD mod 39.8
COc1ccc(/C=N/NC(=O)c2ccc(Br)cc2)c(OC)c1	none
COc1ccc(S(=O)(=O)NNC(=O)c2cc3cc4ccccc4nc3s2)cc1	GRIN3A LBD mod 28.9
Cc1cccc(NC(=O)Cn2c(O)c(N=NC(=O)c3ccccc3O)c3ccccc32)c1	GRIN3A LBD mod 21
CCOCCCNC1=C(Cl)C(=O)c2ccccc2C1=O	none
O=c1c2cc(Br)ccc2[nH]c(=S)n1Cc1ccccc1	GRIN3A LBD mod 11
N#Cc1ccc(-c2csc(NC(=O)/C=C/c3cccs3)n2)cc1	none
CC(C)=CCC[C@](C)(O)C1CC[C@]2(C)C1[C@H](O)CC1[C@@]3(C)CC[C@H](O[C@@H]4O[C@H](CO)[C@@H](O)[C@H](O)[C@H]4O[C@@H]4O[C@H](CO)[C@@H](O)[C@H](O)[C@H]4O)C(C)(C)C3CC[C@]12C (some centres not stated)	none
Cc1c(Cl)ccc2c(C(O)CBr)cc(-c3ccccc3)nc12 (configuration not stated)	GRIN3A LBD mod 32
COc1cc(NC(=O)Cn2nc(C(F)(F)F)c(Br)c2C)cc([N+](=O)[O-])c1	GRIN3A LBD mod 21
O=C(Nc1ccc2c(c1)CCC2)c1cccs1	none
COc1ccccc1Nc1nc(N)nc(CN2CCN(Cc3ccccc3)CC2)n1	none
Cc1cccc(NC(=O)NCCc2ccc(Cl)cc2)c1	none
COc1ccc(OC)c(S(=O)(=O)Nc2ccc(C(C)=O)cc2)c1	GRIN3A LBD mod 11.2
N#C/C(=C\c1ccc([N+](=O)[O-])o1)c1nc2ccccc2[nH]1	GRIN3A LBD mod 22 (no result: aDG glyco up, FAS-TE inh)
O=C1[C@H]2[C@@H](c3ccc(F)cc3)N3C(=O)N(c4ccc(Br)cc4)C(=O)[C@@]3(Cc3ccccc3)[C@H]2C(=O)N1C1CCCCC1	FAS-TE inh 92
O=C(Nc1ccccc1C(=O)O)c1cccc(NC(=O)c2ccc(Br)o2)c1	none
O=C(Cc1ccccc1)Nc1nc(-c2cccc([N+](=O)[O-])c2)cs1	none
Cc1ccc(NC(=O)CN(C)C(=O)COc2ncnc3ccc(Br)cc23)cc1	none
O=C(CCN1CCN(c2ccc(Cl)cc2)CC1)Nc1ccccc1F	none
COc1cc(NC(=O)c2cc3ccccc3cc2OC)ccc1NC(=O)c1cccs1	GRIN3A LBD mod 21
S=c1nc[nH]c2c1[nH]c1ccc(Cl)cc12	GRIN3A LBD mod 33
Cc1cccc(NS(=O)(=O)c2nnc(NC(=O)c3ccc(Cl)cc3)s2)c1	none
CCOC(=O)c1ccc(NC(=O)c2ccnn2C)cc1	none
COc1ccc(OC)c(N(CC(=O)N2CCCC2)S(=O)(=O)c2ccccc2)c1	none
Cc1ccccc1Nc1nc(N)nc(CSc2nc3ccccc3s2)n1	none
COC(=O)C(C)(C)NC(=O)c1cccs1	none
COCCNC(=S)N/N=C(\C)c1cc2ccccc2o1	none
COC(=O)CNC(c1ccccc1)c1cc(Br)ccc1NS(=O)(=O)c1ccc(C)cc1 (configuration not stated)	GRIN3A LBD mod 16
COCCn1c(SCC(=O)c2c(N)n(C3CC3)c(=O)[nH]c2=O)nc2ccccc21	none
COc1ccc(C(=O)N/N=C\c2coc3ccc(Cl)cc3c2=O)cc1	none
C=CCc1c(N(CC)CC)nc(C)[nH]c1=O	none
O=C(Cc1ccc(Cl)cc1)Nc1cccc(C(=O)Nc2ccccc2C(=O)O)c1	GRIN3A LBD mod 13
O=C(Nc1ccccc1)c1ccccc1NS(=O)(=O)c1ccc(Cl)s1	GRIN3A LBD mod 21.7
C[C@H](CO)N1C[C@H](C)[C@@H](CN(C)Cc2ccccc2)Oc2c(NS(=O)(=O)c3ccc(F)cc3)cccc2C1=O	none
O=C1c2ccccc2C(=O)c2c1oc(C(F)(F)F)c2C(=O)c1ccccc1	aDG glyco up 8.8
O=C(Nc1ccccc1Cc1ccccc1)c1ccccc1NS(=O)(=O)c1ccc(Cl)s1	GRIN3A LBD mod 34.2
O=c1cc(-c2ccsc2)oc2ccc(-c3ccc4cc[nH]c4c3)cc12	GRIN3A LBD mod 15
O=C(Nc1ccc(OCC(F)(F)C(F)F)c(C(F)(F)F)c1)c1ccccc1O	GRIN3A LBD mod 33
CCOc1ccc(S(=O)(=O)N2CCOCC2)cc1NC(=O)CSCC(=O)Nc1ccc(C)cc1	GRIN3A LBD mod 11.1

High-throughput results (PubChem)
